MITF TRPM1 HTS – activators of MITF-driven TRPM1 promoter activity in SK-MEL-5 cells. activation, % at 12.5 µM. hit rate 0.75% among 300,000. SK-MEL-5 TRPM1-promoter luciferase, 24 h; % of positive control, neutral wells = 0;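 active = mean activation of at least 80% with every replicate also reaching 80%; inconclusive = mean reaches 80% but some replicate falls short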;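 also: 0% = neutral control wells and 100% = parthenolide positive control wells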
esBAF inh – SWI/SNF esBAF complex inhibition; mouse ES cells, Bmi1-luciferase knock-in reporter, 24 h; 100% = twice the neutral-well signal; reporter increase, % at 12.5 µM; hit rate 2% among 350,000; AID 602393; in the data active = activation above about 40%; inconclusive = no clear call, values can overlap the other calls;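 also: 0% = median of the plate's neutral control wells and 100% = double that signal; a rise in the Bmi1 reporter signal indicates esBAF inhibition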
HSF-1 act – increases HSF-1 driven luciferase reporter signal | NIH3T3-HGL HSF-1 luciferase reporter, MG132, 8 h; 100% = twice DMSO control signal | activation, % at 9 µM | hit rate 1.7% among 300,000;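 active = mean replicate activation of at least 50% with a set share of replicates each reaching 50%; inconclusive = only one of those two conditions met; inactive = mean below 50% and too few replicates reaching it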;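 also: 0% = median of the neutral control wells and 100% = twice that signal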
Wnt bcat act – activates Wnt/beta-catenin signaling in a reporter cell assay. activator, plate reader. activation, % at 9.35 µM. hit rate 1.2% among 300,000. AID 743398; in the data active = activation above about 30%, passing the limit was not always enough; inconclusive = no clear call, values can overlap the other calls;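 also: 0% = neutral control wells and 100% = positive control wells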
SMARCA2 act – activators of SMARCA2 function; hit rate 1% among 370,000; MG213 cells, MMTV-luciferase reporter, dexamethasone, overnight; AID 652017; activation, % at 9.1 µM; in the data active = activation above about 7.8%;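 also: 0% = vehicle wells and 100% = reference activator wells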
HSF1 inh – HSF1 inhibition. AID 2098. activity change, negative = inhibition, % at 7.5 µM (by protocol). hit rate 0.77% among 300,000. NIH3T3-HGL HSE-luciferase, MG132-induced, luminescence 8 h; active compounds read low;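 active = more than half of replicate wells show activity change below -50%, luminescence cut by over half; inconclusive = some wells, but at most half, below -50%; inactive = no replicate well below -50%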;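 also: luciferase reports HSF-1 transcriptional activity via heat shock element; 0% = median of DMSO wells and -100% = zero luminescence signal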
Starred values were filed as active, the others as inactive; u = inconclusive; x = no result given. Compounds with a hit are over-represented: about 4.3% of the library has one in this group of screens.

SMILES	MITF TRPM1 HTS	esBAF inh	HSF-1 act	Wnt bcat act	SMARCA2 act	HSF1 inh
CC(C)(C)c1csc(NC(=O)C2=COCCO2)n1	77.0	x	31.9	52.8*	4.8	16.3
COc1cc(/C=N/NC(=O)CNC(=O)c2ccccc2)ccc1OC(=O)c1cccs1	13.4	0.3	-7.7	33.3*	-1.3	-0.6
Cc1ccc(S(=O)(=O)Nc2ccc3c(c2)CC(=O)N([C@H](C)CO)C[C@@H](C)[C@H](CN(C)Cc2ccc4c(c2)OCO4)O3)cc1	x	1.0	x	x	x	x
CCc1ccc(NC(=O)c2onc(C)c2Cl)cc1	42.9	54.2*	46.8	22.9	1.6	28.0
Cc1sc(NC(=S)NC(=O)CCc2ccccc2)c(C(N)=O)c1C	-23.4	-10.1	x	-30.0	3.4	x
O=C(Nc1ccccc1)Nc1cccc2nsnc12	34.6	x	u	39.9*	5.4	11.1
COc1ccccc1C(=O)Nc1ccc2c(c1)OC[C@@H](C)N(C)C[C@H](C)[C@@H](OC)CN(C)C2=O	x	18.0	x	x	x	x
C/C(CC(=O)Nc1cccc2c1CCCC2)=N\NC(=O)COc1ccccc1	0.3	x	60.7*	-2.1	3.7	29.5
Cc1ccc(S(=O)(=O)N(C)C[C@@H]2Oc3ccc(NC(=O)Cn4cnnn4)cc3CC(=O)N([C@@H](C)CO)C[C@@H]2C)cc1	x	-2.3	x	x	x	x
COc1ccc(C2=NCCn3nc4cc([N+](=O)[O-])ccc4c32)cc1	1.2	3.5	-74.2	-3.7	-1.4	-66.0*
COc1ccc(S(=O)(=O)Nc2ccc3c(c2)CC(=O)N([C@@H](C)CO)C[C@H](C)[C@H](CN(C)S(=O)(=O)c2cn(C)cn2)O3)cc1	x	-0.9	x	x	x	x
O=C(NC(=O)c1csnn1)Nc1ccccc1Cl	72.0	50.0*	22.1	23.9	1.6	12.2
CCCNC(=O)N1C[C@H]2[C@@H](c3ccccc31)[C@@H](CO)N2C(=O)c1ccncc1	x	-5.7	x	x	x	x
CC(C)NCC(O)COCc1ccc(Cl)cc1 (stereo not given)	-2.1	x	52.9*	-4.8	-1.7	17.1
CN(C)C(=O)c1cccc(-c2csc(N3CCC(C(N)=O)CC3)n2)c1	x	x	x	15.7	2.1	x
O=C(CSc1ncnc2c1nnn2Cc1ccccc1)NC1CCCC1	7.6	x	57.8*	2.5	-4.2	40.2
COc1ccc(CNC(=S)Nc2ccc(F)c(Cl)c2)cc1	5.5	x	73.4*	-0.1	-2.0	33.2
O=[N+]([O-])c1c(NCCCO)cc(SCc2ccco2)c2nonc12	-6.2	x	-37.9	2.0	0.7	-21.5
CCC(=O)N1CC[C@H]2[C@H](CO)Nc3ccc(-c4cccc(C#N)c4)cc3[C@H]21	x	2.0	x	x	x	x
O=C(NC(C(=O)c1ccccc1)c1ccccc1)c1ccccc1 (stereo not given)	41.4	40.7*	x	-2.2	-2.5	x
CCOc1ccccc1/C=C/C(=O)c1ccc(Cl)cc1	-5.9	x	69.2*	6.4	0.9	29.5
O=C(COc1ccc(Cl)cc1)NCCN1CCCCC1	-5.5	x	-63.9	0.5	-1.9	-55.5*
O=C(C[C@@H]1C[C@H]2c3cc(NC(=O)NC4CCCC4)ccc3O[C@H]2[C@H](CO)O1)NCCN1CCCCC1	x	1.5	x	x	x	x
C[C@@H]1CN([C@H](C)CO)C(=O)c2cc(NC(=O)Nc3ccc(F)cc3)ccc2O[C@@H](C)CCCCO[C@H]1CN(C)S(=O)(=O)c1cn(C)cn1	x	1.4	x	x	x	x
COc1cccc(NC(=O)C(=O)NCc2ccncc2)c1	u	52.0*	42.9	23.0	0.4	16.4
SMILES	MITF TRPM1 HTS	esBAF inh	HSF-1 act	Wnt bcat act	SMARCA2 act	HSF1 inh
CCc1nnc(NC(=O)c2ccc3ncsc3c2)s1	45.2	27.0	1.8	34.4*	3.2	3.8
N#Cc1ccsc1NC(=O)c1ccc2ncsc2c1	x	71.4*	x	17.8	2.2	x
COc1ccccc1Cc1c(-c2cccc(Cl)c2)nc2ccc(Br)cn12	x	41.8*	x	5.4	2.6	x
O=C(C[C@H]1CC[C@H]2[C@@H](COC[C@@H](O)CN2Cc2cc(F)ccc2F)O1)NCc1ccc(Oc2ccccc2)cc1	x	7.8	x	x	x	x
COc1ccc(CNC(=O)CCCn2c(=O)c3cccn3c3cccnc32)cc1	x	-1.4	x	4.8	-5.2	x
O=C(O)c1cc(N/C(=N\S(=O)(=O)c2ccc(F)cc2)c2ccccc2)ccc1O	5.2	-3.1	x	-0.9	1.8	x
CCn1c(C)nc2cc(C(=O)NNC(=S)Nc3ccccc3)ccc21	19.6	-1.2	-68.4	3.4	5.1	-67.0*
C[C@H](CO)N1C[C@H](C)[C@H](CN(C)C(=O)Cc2ccccc2)Oc2cc(-c3ccccc3)ccc2S1(=O)=O	x	0.4	x	x	x	x
Cc1cc(C)c(OCC(=O)OC(C)C(=O)N2CCc3ccccc32)c(C)c1 (stereo not given)	3.4	-12.2	-5.0	-0.3	0.2	-2.9
O=C1c2ccccc2C(=O)N1CCOc1ccccc1	x	-3.0	124.7*	-1.4	5.9	79.7
Cc1cc([N+](=O)[O-])ccc1NC(=O)c1sc2ncn(CC(=O)N3CCOCC3)c(=O)c2c1C	4.0	2.0	37.6	-0.1	-1.8	14.7
COc1ccc(C(=O)Nc2ccccc2C(N)=O)cc1	83.0*	33.1	19.5	x	3.6	8.3
COc1ccc(-c2ccc3c(c2)O[C@@H](CN(C)CC2CCOCC2)[C@H](C)CN([C@@H](C)CO)S3(=O)=O)cc1	x	-6.0	x	x	x	x
CCN(CCNC(=O)CCCn1nc(C)n2c(cc3sccc32)c1=O)c1ccccc1	x	-0.5	74.0*	0.7	0.2	49.2
O=C(O)c1cccc(Nc2nc(N3CCOCC3)nc(N3CCOCC3)n2)c1	-11.1	-10.9	-6.9	-5.0	-0.8	-3.9
O=C(NCc1cccs1)c1cc(-c2ccc(O)cc2)on1	57.7	u	48.9	36.9*	1.0	22.0
N/C(=N\OC(=O)COc1ccc(Br)cc1Cl)c1cccnc1	110.9*	x	60.0*	5.8	0.2	31.3
Cc1ccc(Cc2c(-c3ccc(Br)cc3)nc3ccc(Cl)cn23)cc1	x	22.8	x	14.4	1.9	x
Nc1nc(-c2ccccc2)nc2sc3c(c12)CCCC3	40.9	u	84.6*	x	0.9	39.4
CC1Cc2ccccc2N1C(=O)c1ccc2c(c1)OCO2 (stereo not given)	3.1	-1.7	-3.5	0.3	-0.6	-5.2
Cc1ccc(OCC(=O)Nc2ccc3c(c2)OCCO3)cc1C	-18.0	x	-58.6	-2.5	-4.0	-62.8*
CNC[C@@H]1Oc2ccc(NC(=O)Nc3ccc(OC)cc3)cc2CC(=O)N([C@@H](C)CO)C[C@H]1C	x	2.6	x	x	x	x
CCOC(=O)C1CCCN(C(=O)COC(=O)c2cccs2)C1 (stereo not given)	22.6	3.0	x	-4.9	0.5	x
COc1ccc(/C=C/c2cc(O)cc(OC3OC(CO)C(O)C(O)C3O)c2)cc1 (stereo not given)	116.8*	-34.0	x	49.4*	2.7	x
CCCCSc1nsc(NC(C)=O)n1	91.2*	x	38.2	44.2*	3.4	18.8
